Test results published in PubChem BioAssay (NCATS).
A number with no mark means an inactive call. Results filed as inconclusive are left out. Activity calls are given as the source filed them. Calls come from the whole dose curve; as a rule, active = well fitted curve in the direction sought with a large enough effect; inconclusive = small, poorly fitted or top-dose-only effect, or another doubt; inactive = no such curve, though single readings can be large; an effect the other way counts as inactive or inconclusive. Where a SMILES comes first, the peptide text is derived from it. Bridges are numbered along the chain shown (N, C = ends). [ ]: non-standard residue; d: D form. NMeY = CN[CH](Cc1ccc(O)cc1)C(=O)O

biological target: Luciferin 4-monooxygenase (Photinus pyralis) (UniProt P08659); test: Primary firefly luciferase (FLuc) qHTS assay for identification of artifact compounds. (AID 1845220); details: purified firefly luciferase, luminescence, 5 min; series mostly up to 54.1 µM; activity change, negative = inhibition: at the top concentration; note: nearly all actives have a fitted effect of over 60% in size;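 for activity change, negative = inhibition: plate controls were DMSO vehicle for no effect and no enzyme for full effect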
Outline: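 Compounds sat 15 min at room temperature with 10 uM luciferin and 10 uM ATP (pH 7.6 Tris acetate). Firefly luciferase (10 nM final) was then added, and luminescence was read 5 min later. Data normalized to no-enzyme and DMSO controls were Hill-fitted.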

SMILES	activity change, negative = inhibition	outcome
CC(=O)OC1C(=O)C2(C)C(O)CC3OCC3(OC(C)=O)C2C(OC(=O)c2ccccc2)C2(O)CC(OC(=O)C(O)C(NC(=O)c3ccccc3)c3ccccc3)C(C)=C1C2(C)C (configuration not stated)	-2.49%	–
COc1cc(O)cc(C)c1C(=O)OC1C(CO)OC(OC2C(O)C(O)C(O)C(O)C2O)C(O)C1O (configuration not stated)	–	inactive [at 25.7 µM]
CC(Nc1ncnc2nc[nH]c12)c1cc2cccc(Cl)c2c(=O)n1-c1ccccc1 (configuration not stated)	0.312%	–
CC(C)(O)C1CCC(C)(C2CCC3(C)C4CCC5C(C)(C(=O)OC6OC(CO)C(O)C(O)C6O)C(O)CC(O)C56CC46CCC23C)O1 (configuration not stated)	-0.571% [at 25.7 µM]	–
CC(C)C(N)C(=O)OCCOCn1cnc2c(=O)[nH]c(N)nc21 (configuration not stated)	-5.6%	–

tested on: not listed separately; test: Primary fluorescence-based thiol-reactive (MSTI) qHTS assay for identification of artifact compounds. (AID 1845221); details: MSTI thiol-reactivity probe, 1 h; series mostly up to 53.8 µM; activity change, negative = thiol reactive: at the top concentration; note: nearly all actives have a fitted effect of over 65% in size; note: potency is the fitted concentration of half-maximal effect;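 for activity change, negative = thiol reactive: thiol-reactive compounds lower the probe fluorescence signal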
Outline: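 Reactivity toward the thiol probe MSTI (4 uM) is scored by fluorescence at Ex/Em 525/598 nm after 1 h at room temperature. Acetyl-MSTI and MSTI define the activity scale.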

SMILES	activity change, negative = thiol reactive	Potency
COC(C(=O)N1Cc2[nH]nc(NC(=O)c3ccc(N4CCN(C)CC4)cc3)c2C1)c1ccccc1 (configuration not stated)	104%	–
CC1OC(O[C@H]2CC[C@@]3(C)C(CC[C@]4(C)C3CC=C3C5CC(C)(C)CC[C@]5(C(=O)OC5OC(CO)C(OC6OC(COC7OCC(O)C(O)C7O)C(O)C(O)C6O)C(O)C5O)CC[C@]34C)C2(C)C)C(O)C(O)C1OC1OCC(OC2OCC(O)C(O)C2O)C(O)C1O (some centres not stated)	94.7% [at 11.5 µM]	–
COc1ccc(CNC(=O)c2cc(-c3cncc(C)c3)ncc2-c2nccs2)nc1OC	25.2%	–
N=c1nc2n(cc1F)C1OC(CO)C(O)C1O2 (configuration not stated)	-0.766%	–
Cc1ccc(C(=O)N(CCCN)C(c2nc3cc(Cl)ccc3c(=O)n2Cc2ccccc2)C(C)C)cc1 (configuration not stated)	-21.8%	–
Cc1ccc(NC(=O)c2ccc(CN3CC[C@H](N(C)C)C3)c(C(F)(F)F)c2)cc1Nc1nccc(-c2cncnc2)n1	155% [at 25.6 µM]	–
COc1cc(O)c([C@@H](CC(=O)N2CC(C)CC(C)C2)c2ccc3c(c2)OCO3)c(OC)c1 (some centres not stated)	11.4%	–
O=C(Nc1ccc(S(=O)(=O)Nc2nccs2)cc1)C(c1ccccc1)c1ccccc1	163%	–
CN(C)C(=O)NC1CCC(CCN2CCN(c3cccc(Cl)c3Cl)CC2)CC1 (configuration not stated)	20.5% [at 11.5 µM]	–
CCC(C)C1NC(=O)C2CCCN2C(=O)C(NC(C)=O)C(C)OC(=O)C(Cc2ccc(OC)cc2)N(C)C(=O)C2CCCN2C(=O)C(C(C)C)NC1=O (configuration not stated) (Ac-TPIVP[NMeY](Me); ester 1-C; configuration not given here)	61.1% [at 25.6 µM]	–
CC(C)(F)C[C@@H](N[C@@H](c1ccc(-c2ccc(S(C)(=O)=O)cc2)cc1)C(F)(F)F)C(=O)NC1(C#N)CC1	89%	–
C[C@@H]1CCC2C(C)(C)[C@H](O)CC[C@]2(C)[C@@]12Cc1c(O)cc3c(c1O2)CN([C@@H](CCC(=O)O)C(=O)O)C3=O (some centres not stated)	94.3% [at 25.6 µM]	–
CC(=O)N[C@@H](CCCCN)C(=O)N(C)[C@@H](CC(C)C)C(=O)N[C@H](C(=O)N(C)[C@@H](Cc1ccccc1)C(=O)N[C@H](Cc1ccccc1)C(N)=O)C(C)C	50.7% [at 6.41 µM]	–
O=C1OCC(c2ccccc2)=C1Cc1ccccc1	62.4%	–
CC(NC(=O)C(O)C(C)C)C(=O)NC1C(=O)N(C)CCc2ccccc21 (configuration not stated)	-21%	–
OC[C@H]1O[C@@H](Oc2ccccc2)[C@H](O)[C@@H](O)[C@@H]1O	–	21.2 µM (active)
CC1(C)CC[C@]2(C(=O)O[C@@H]3O[C@H](CO)[C@@H](O)[C@H](O)[C@H]3O)CC[C@]3(C)C(=CCC4[C@@]5(C)CC[C@H](O[C@@H]6O[C@H](C(=O)O)[C@@H](O)[C@H](O)[C@H]6O)[C@@](C)(CO)C5CC[C@]43C)C2C1 (some centres not stated)	129% [at 11.5 µM]	–
CC(O)CO[C@@H]1O[C@H](CO)[C@@H](O)[C@H](O)[C@H]1O (some centres not stated)	-17.4%	–
O=C(CCc1nnc2n(Cc3ccc(Cl)cc3)c(=O)c3ccccc3n12)NCCC1=CCCCC1	-13.8%	–
CNC(=O)c1cccc(-c2ccc3c(N4CCOC[C@@H]4C)nc(N4CCOC[C@@H]4C)nc3n2)c1	82.5%	–
CC(=O)OC1C(=O)C2(C)C(O)CC3OCC3(OC(C)=O)C2C(OC(=O)c2ccccc2)C2(O)CC(OC(=O)C(O)C(NC(=O)c3ccccc3)c3ccccc3)C(C)=C1C2(C)C (configuration not stated)	77.5%	–
CC(Nc1ncnc2nc[nH]c12)c1cc2cccc(Cl)c2c(=O)n1-c1ccccc1 (configuration not stated)	94.5%	–
CC(C)(O)C1CCC(C)(C2CCC3(C)C4CCC5C(C)(C(=O)OC6OC(CO)C(O)C(O)C6O)C(O)CC(O)C56CC46CCC23C)O1 (configuration not stated)	110% [at 25.6 µM]	–
CC(C)C(N)C(=O)OCCOCn1cnc2c(=O)[nH]c(N)nc21 (configuration not stated)	-0.084%	–

tested on: Nanoluciferase (engineered Oplophorus gracilirostris luciferase); test: Primary Nanoluciferase (NLuc) qHTS assay for identification of artifact compounds. (AID 1845222); details: NLuc-conditioned medium, Nano-Glo luminescence, 5 min; series mostly up to 54.1 µM; activity, negative = inhibition: at the top concentration;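 note: 0% = DMSO and -100% = no enzyme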
Outline: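 Luminescence from secreted NLuc (filtered, 1:55-diluted S16 cell medium) read 5 min after Nano-Glo substrate; compounds preincubated 15 min, RT. Hill fits of inhibition normalized to DMSO and no-enzyme.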

SMILES	activity, negative = inhibition
COC(C(=O)N1Cc2[nH]nc(NC(=O)c3ccc(N4CCN(C)CC4)cc3)c2C1)c1ccccc1 (configuration not stated)	-11%
CC1OC(O[C@H]2CC[C@@]3(C)C(CC[C@]4(C)C3CC=C3C5CC(C)(C)CC[C@]5(C(=O)OC5OC(CO)C(OC6OC(COC7OCC(O)C(O)C7O)C(O)C(O)C6O)C(O)C5O)CC[C@]34C)C2(C)C)C(O)C(O)C1OC1OCC(OC2OCC(O)C(O)C2O)C(O)C1O (some centres not stated)	0% [at 11.6 µM]
COc1ccc(CNC(=O)c2cc(-c3cncc(C)c3)ncc2-c2nccs2)nc1OC	-5.95%
